Most compounds without a hit are left out; they make up all but 4.7% or so of the library.
D1 potentiator: Potentiators of Human D1 Dopamine Receptor: qHTS; potentiation, % at 10 µM; D(1A) dopamine receptor (Homo sapiens), P21728; 360,000 compounds, 0.036% hits; HEK293 TREx D1 cells, calcium flux, dopamine EC20 potentiation; in the data active means potentiation above about 30%
Target sequence (P21728 whole entry, looked up): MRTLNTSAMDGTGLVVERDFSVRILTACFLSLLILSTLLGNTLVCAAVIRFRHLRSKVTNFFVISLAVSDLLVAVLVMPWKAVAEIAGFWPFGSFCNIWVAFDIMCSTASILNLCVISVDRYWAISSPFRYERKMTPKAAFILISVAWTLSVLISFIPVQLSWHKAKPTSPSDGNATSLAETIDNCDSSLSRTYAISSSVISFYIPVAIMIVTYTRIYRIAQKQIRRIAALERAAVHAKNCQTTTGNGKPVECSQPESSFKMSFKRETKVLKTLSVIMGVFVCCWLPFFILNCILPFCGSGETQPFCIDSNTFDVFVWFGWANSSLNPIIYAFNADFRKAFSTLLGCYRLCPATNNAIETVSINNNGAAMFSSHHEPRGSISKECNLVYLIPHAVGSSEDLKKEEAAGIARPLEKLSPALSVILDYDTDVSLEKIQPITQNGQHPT
TRHR agonist: qHTS for Small Molecule Agonists and Allosteric Enhancers of Human TRH Receptor: Primary Screen for Agonists. Thyrotropin-releasing hormone receptor (Homo sapiens), P34981. TRHR cells, calcium flux fluo-8, FDSS agonist mode. activation, % at 2 µM. 360,000 compounds, 0.18% hits. AID 493084, 2011
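In this calcium-flux screen, cells bearing human TRHR are dye-loaded with fluo-8, baselined for 10 cycles, then exposed to library compounds; positive kinetic calcium responses during the agonist phase mark hits, with TRH as control.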
D1 agonist: Allosteric Agonists of the Human D1 Dopamine Receptor: qHTS; D(1A) dopamine receptor (Homo sapiens), P21728; HEK293 T-REx D1 cells, calcium flux, agonist mode; activation, % at 2 µM; 360,000 compounds, 1% hits; AID 504660, 2011
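Tetracycline-induced HEK293 TREx D1 cells, force-coupled to calcium signalling, were dye-loaded with a no-wash calcium kit. Compound was pin-added after a 10 s baseline. Fluorescence was read kinetically at 1 cycle/s for 180 s, with calcium rises flagged as agonism.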
TRHR enhancer: qHTS for Small Molecule Agonists and Allosteric Enhancers of Human TRH Receptor: Primary Screen for Enhancers | Thyrotropin-releasing hormone receptor (Homo sapiens), P34981 | TRHR cells, fluo-8 calcium fluorescence, EC20 TRH enhancement | enhancement, % at 2 µM | 360,000 compounds, 0.66% hits | AID 493056, 2011; in the data active means enhancement above about 30%
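Enhancer read-out: after compound pinning and an initial kinetic agonist-mode read, an EC20 of TRH (10 nM final) was injected and fluo-8 calcium signal (Ex 480/Em 530) followed at 1 s/cycle for 100 cycles in TRHR-expressing cells.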
D1 antagonist: Antagonist of Human D 1 Dopamine Receptor: qHTS; D(1A) dopamine receptor (Homo sapiens), P21728; AID 504652, 2011; activity change, negative = inhibition, % at 10 µM; HEK293 TREx D1 cells, calcium flux, dopamine EC80; stronger effect = lower value; 360,000 compounds, 3.2% hits; in the data active means activity change below about -30%
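Cells carrying a force-coupled, tetracycline-inducible human D1 receptor report calcium flux. Each well gets a 10 s baseline, compound with 180 s monitoring, then an EC80 dopamine stimulus with a second 180 s kinetic read.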
Large screens that a line does not name were inactive; ! = not active in a repeat. Unless noted, no stated cut-off is given here; in the data, active means activation above about 30%; inactive means the rest.

CCN(c1cccc(C)c1)S(=O)(=O)c1ccc(-c2cc(C)no2)s1	none
COCCCNC(=O)c1c(NC(=O)c2cc(=O)c3ccccc3o2)sc2c1CCCC2	none
O=C(COC(=O)C1CC1)Nc1ncc(Cl)cc1Cl	none
COc1cccc(/C=C2\NC(=O)NC2=O)c1O	none
CCCCCC1NC(=O)NC1CCCCCC(=O)O (stereo not drawn)	none
CCCCNC(=O)c1c(-c2ccccc2)c(-c2ccccc2)nn(C)c1=O	none
O=Cc1ccccc1-n1cccn1	D1 antagonist -33.1
S=C(Nc1ccc(Cl)cc1)NC1CCN(Cc2ccccc2)CC1	D1 agonist 39, TRHR enhancer 38, D1 antagonist -78
O=C(NCc1cc(C(F)(F)F)cc(C(F)(F)F)c1)C1CC(c2cccc([N+](=O)[O-])c2)=NO1 (stereo not drawn)	D1 antagonist -54
O=C(Nc1ccccc1C(F)(F)F)NC1CCCCCCC1	D1 antagonist -31
CCOc1ccc(Cl)cc1CNCCCSc1nc(C)cc(C)n1	D1 antagonist -38
COCCNC(=O)c1[nH]c2cc(C)ccc2c1Sc1ccc(Cl)cc1	none
C#CC(CC)(CC)NC(=S)Nc1ccc(S(N)(=O)=O)cc1	D1 antagonist -43
COc1ccc(C2NC(=O)C(C#N)=C(S)N2c2ccc(C)cc2)cc1OC (stereo not drawn)	none
COc1ccc(NS(=O)(=O)c2cccc(C(=O)NCC(c3ccco3)N3CCCCC3)c2)cc1 (stereo not drawn)	none
COc1ccc(C)cc1NC(=O)C(=O)NCC(c1cccnc1)N1CCN(c2ccccc2F)CC1 (stereo not drawn)	D1 antagonist -34
Cc1ccc(/C=N/NC(=O)Cn2cncn2)cc1	none
Cc1ccc(N2CC3=C(C2=O)C(c2ccc(Br)cc2)NC(=O)N3C)cc1 (stereo not drawn)	none
CCc1ccc(NC(=O)C2CCCN(S(=O)(=O)c3ccc4c(c3)CCCN4C(C)=O)C2)cc1 (stereo not drawn)	D1 antagonist -32.4!
OCCOCCNc1ncnc2c1cnn2-c1ccc(Cl)cc1	none
COCCNC(=O)C(OC(=O)c1cccs1)c1ccccc1 (stereo not drawn)	D1 antagonist -36
CCn1c2c(c(=O)n3ncc(C(=O)N4CCN(c5ccc(Cl)cc5)CC4)c13)CN(Cc1ccc(OC)cc1)CC2	D1 antagonist -45.6
COc1cc2[nH]c3c(Cl)ncnc3c2cc1OC	none
Cc1onc(-c2ccccc2Cl)c1C(=O)NCc1nc(-c2ccc(C(F)(F)F)cc2)no1	D1 antagonist -37.5
CCCCC(CC)CN=C(N)NC(N)=NCCCCCCN=C(N)NC(N)=NCC(CC)CCCC (stereo not drawn)	D1 antagonist -75
CC(C)c1ccc(C(=O)NCCCN2CCOCC2)cc1	none
COc1ccc(CCN2CCC(CNC(=O)c3cnn(-c4cccc(Cl)c4)c3C3CCN(C(=O)OC(C)(C)C)CC3)CC2)cc1	none
Cc1c(O)c2c3c(cccc3c1O)C(=O)N(c1ccccc1)C2=O	D1 agonist 53
O=C(N/N=C/c1ccc(-c2ccccc2[N+](=O)[O-])o1)c1cncc(Br)c1	none
O=C(CC(=O)N/N=C/c1c(F)cccc1Cl)NCc1ccccc1	D1 antagonist -81
COc1ccc(Nc2ncnc3c2c(-c2ccccc2)cn3-c2ccc(C)c(Cl)c2)cc1OC	none
CCc1ccc(N=C2NC(=O)/C(=C/c3cc(OC)c(OC)c(OC)c3)S2)cc1	none
Cc1nc2nncn2c(NCc2ccc(Cl)cc2)c1C	D1 antagonist -34.2
Cc1ccc2oc3c(c(=O)c2c1)C1(C(=O)N(C)c2ccccc21)N(CCCO)C3=O (stereo not drawn)	TRHR enhancer 36
COc1cc(O)c(C(CCN2CCOCC2)c2ccc(N(C)C)cc2)c(OC)c1 (stereo not drawn)	none
CCc1ccc(C(=O)Nc2ccc3nc(C)ccc3c2)cc1	D1 antagonist -31
N#C/C(N=Nc1ccccc1O)=N\Nc1ccccc1O	D1 agonist 36, D1 antagonist -59
CCc1ccc(NC(=O)c2sc3nc(C)cc(C)c3c2NC(=O)c2ccccc2OC)cc1	TRHR enhancer 39.9
COc1ccc(-c2cc(C(=O)NCCc3ccccc3)c3cc(C(C)C)ccc3n2)cc1	none
Cc1ccc(-c2cnc(NCc3c(F)cccc3Cl)n2C)cc1	none
COc1nnc(-c2ccc(N3CCCCC3)c(NC(=O)c3ccccc3Cl)c2)c2ccccc12	none
Cc1ccc(NC(=O)NCCN2CCCCC2)cc1	none
O=C(Nc1ccc(Cl)cc1)C1CCN(c2nc3ccccc3nc2C(F)(F)F)CC1	none
CC(C)(C)c1ccc(C(=O)NCCc2csc(-c3ccc(Cl)cc3)n2)cc1	none
O=C(CCC1N=C2c3ccccc3N=C(SCc3ccccc3F)N2C1=O)NCc1ccccc1 (stereo not drawn)	none
CCc1nn(CC(=O)N(C)Cc2ccccc2)c(=O)c2cc3sccc3n12	none
O=[N+]([O-])c1ccc(N/N=C2\CC3CC=CC23)cc1 (stereo not drawn)	D1 antagonist -31.2
O=[N+]([O-])c1ccc(S(=O)(=O)Nc2ccncc2)cc1	none
O=S(=O)(c1ccc(N2CCC(c3ccc(Cl)cc3)=N2)cc1)N(CCO)CCO	D1 agonist 121.5
COc1ccc(CCNC(=O)C(=O)NCC(c2ccco2)S(=O)(=O)c2ccc(C)cc2)cc1 (stereo not drawn)	none (no result: D1 antagonist)
O=C(CN1C(=O)C2C3C=CC(C3)C2C1=O)NCc1ccco1 (stereo not drawn)	D1 potentiator 30.7
CCc1cc2c(=O)n(Cc3ccco3)c(SCC(=O)NC3CCS(=O)(=O)C3)nc2s1 (stereo not drawn)	none
CCCCn1cc(S(=O)(=O)c2ccc(OC)cc2)c(=O)c2cc(F)c(F)cc21	D1 antagonist -39
CC(C)NC(=S)NC(=O)/C=C/c1ccc(F)cc1	D1 antagonist -81.0
CN(Cc1ccc(F)cc1)S(=O)(=O)c1nnc(NC(=O)c2ccccc2Br)s1	D1 antagonist -45!
CCN(CC)S(=O)(=O)c1cccc(-c2n[nH]c(=S)n2/N=C/c2ccc(OC(F)F)cc2)c1	D1 antagonist -83
Cc1ccc(S(=O)(=O)N(C)CCCC(=O)Nc2ccc(C)cc2C)cc1	D1 antagonist -52
CCOC(=O)/C(C#N)=C\c1ccc(CC)s1	none

High-throughput results deposited in PubChem BioAssay by National Center for Advancing Translational Sciences (NCATS).
